This passage reports inhibition results from PubChem BioAssay.

Values without a mark were called inactive. Calls of active or inactive are those of the source. Cut-off read from the data, not from the text of the source, unless noted: active = inhibition above about 42%; inactive = the rest.

Assay [1] in a line: StAR promoter reporter inhibitors, counter-screen for LRH-1 inverse agonist project, cell-based, luminescence, high throughput (AID 651611; in the data active = inhibition above about 28%). Particulars: StAR promoter luciferase reporter counterscreen, at 3.6 µM, hits give high values.
Assay [2] deals with Nuclear receptor subfamily 5 group A member 2 (Homo sapiens) (UniProt O00482). Nature of the assay: NR5A2 activity suppression in reporter cells – cell-based, luminescence, confirmation (AID 651613).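 Note: HEK293T cells co-transfected with LRH-1 and StAR promoter luciferase reporter; 0% = vehicle wells and 100% = parental cells lacking receptor.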 Particulars: cell-based LRH-1 luciferase reporter, inverse agonism; at 3.6 µM; hits give high values. (In a reporter assay the amount or activity of a reporter protein is the signal.)

The target of assay [3] is Steroidogenic factor 1 (Homo sapiens) (UniProt Q13285). Description: inverse agonism at SF1 nuclear receptor – cell-based, luminescence, high throughput, counter-screen for LRH-1 inverse agonist project (AID 651614; in the data active = inhibition above about 44%;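 note: cells cotransfected with StAR promoter reporter and SF1 expression vector; 0% = vehicle on cells with receptor and 100% = vehicle on cells lacking receptor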). To be noted: cell-based SF1 luciferase reporter, at 3.6 µM, hits give high values.
Assay [4] in a line: compounds suppressing VP16-driven luciferase signal – cell-based, luminescence, high throughput, counter-screen for LRH-1 inverse agonist project (AID 651615; in the data active = inhibition above about 33%). To be noted: Gal4-VP16 luciferase reporter cells, at 3.6 µM, hits give high values.

Steroidogenic factor 1 (Homo sapiens), sequence (Q13285 whole entry, looked up, the tested form may be a part): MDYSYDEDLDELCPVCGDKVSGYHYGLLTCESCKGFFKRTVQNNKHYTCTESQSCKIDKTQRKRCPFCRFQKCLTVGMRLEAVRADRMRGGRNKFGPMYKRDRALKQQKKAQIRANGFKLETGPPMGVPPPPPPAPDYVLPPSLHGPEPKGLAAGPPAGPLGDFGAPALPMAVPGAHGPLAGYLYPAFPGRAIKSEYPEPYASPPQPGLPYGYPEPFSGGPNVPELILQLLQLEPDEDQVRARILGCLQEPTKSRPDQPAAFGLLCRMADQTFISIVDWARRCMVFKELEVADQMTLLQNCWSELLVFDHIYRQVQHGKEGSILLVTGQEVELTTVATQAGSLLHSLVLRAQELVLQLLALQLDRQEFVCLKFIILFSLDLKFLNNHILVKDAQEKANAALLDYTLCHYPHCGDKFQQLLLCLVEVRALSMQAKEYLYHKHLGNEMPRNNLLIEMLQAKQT
Nuclear receptor subfamily 5 group A member 2 (Homo sapiens), sequence (O00482 whole entry, looked up): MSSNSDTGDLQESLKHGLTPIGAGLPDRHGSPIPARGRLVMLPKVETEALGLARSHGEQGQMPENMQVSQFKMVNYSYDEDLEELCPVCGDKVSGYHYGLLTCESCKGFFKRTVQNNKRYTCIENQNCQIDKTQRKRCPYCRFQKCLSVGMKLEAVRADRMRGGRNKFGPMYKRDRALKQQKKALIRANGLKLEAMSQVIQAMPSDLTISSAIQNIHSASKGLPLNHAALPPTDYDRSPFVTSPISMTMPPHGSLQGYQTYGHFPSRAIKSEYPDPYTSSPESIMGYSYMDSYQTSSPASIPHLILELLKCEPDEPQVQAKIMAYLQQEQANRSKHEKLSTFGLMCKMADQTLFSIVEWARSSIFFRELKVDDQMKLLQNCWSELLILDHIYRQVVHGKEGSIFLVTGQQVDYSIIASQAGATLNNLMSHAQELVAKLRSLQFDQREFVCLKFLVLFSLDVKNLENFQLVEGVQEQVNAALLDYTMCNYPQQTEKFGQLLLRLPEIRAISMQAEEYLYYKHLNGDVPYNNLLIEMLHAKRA

Usually inhibition stands for the relative decrease from the control value, in per cent. Consider `CCN(CC)c1nc(-c2ccccn2)nc(-c2ccccc2)c1C#N`, for which the inhibition in assay [1] was 11.5%; in assay [2], 53.4% (active); in assay [3], 55.7% (active); in assay [4], 13.6%.

With `CCOc1ccc(NC(=O)CSc2nc3c(c(=O)n2-c2ccccc2OC)SCC3)cc1`, the inhibition is 8.34% in assay [1], 63.1% (active) in assay [2], 58.7% (active) in assay [3] and -10.6% in assay [4].

On to `Cc1c(C(=O)N(Cc2ccc(F)cc2)C2CCS(=O)(=O)C2)oc2ccccc12` (stereo not drawn), for which the inhibition was 36.8% (active) in assay [1], 8.94% in assay [2], 31.4% in assay [3] and -5.18% in assay [4].

In the case of `O=C(NCc1cccc(C(F)(F)F)c1)c1cc(-c2ccccc2)nn1CC1CC(c2cccnc2)=NO1` (stereo not drawn), the inhibition in assay [1] was 13%; in assay [2], 36.4%; in assay [3], 32.1%; in assay [4], 6.07%.

`Cc1nc2ccc(NS(=O)(=O)c3ccc4c(c3)OCCO4)cc2s1`: the inhibition is 7.73% in assay [1], 56.4% (active) in assay [2], 57.4% (active) in assay [3] and 52.6% (active) in assay [4].

On to `Cc1ccc(N2CC(C(=O)Nc3nc4ccc(S(C)(=O)=O)cc4s3)CC2=O)cc1` (stereo not drawn), for which the inhibition in assay [1] was 12.4%; in assay [2], 52.6% (active); in assay [3], 48.4% (active); in assay [4], -0.21%.

Turning to `O=C(NC1CCC(CC2CCC(NC(=O)C(Cl)Cl)CC2)CC1)C(Cl)Cl` (stereo not drawn), the inhibition in assay [1] is 6.07%; in assay [2], 58.2% (active); in assay [3], 62% (active); in assay [4], -2.2%.

For `Cc1cccc(-c2cc(NCCc3cccnc3)n3nccc3n2)c1`, the inhibition in assay [1] was 14.2%; in assay [2], 51.1% (active); in assay [3] it was 41.3%; in assay [4] it was -2.05%.

Take `O=C(COC(=O)c1cccc(O)c1)Nc1ccc(N2CCOCC2)cc1`: the inhibition was 13.6% in assay [1], 54.3% (active) in assay [2], 54.6% (active) in assay [3] and -6.64% in assay [4].

`COc1ccc(OC)c(NC(=O)c2ccccc2NC(=O)c2ccco2)c1`: the inhibition is 12.6% in assay [1], 45.3% (active) in assay [2], 47.3% (active) in assay [3] and -1.48% in assay [4].

Turning to `Cc1cc(C)c2c(N)c3cccc(C)c3nc2n1`, the inhibition in assay [1] is 30.8% (active); in assay [2] it was 105% (active); in assay [3], 45.8% (active); in assay [4], 89% (active).

Regarding `Cc1ccccc1NC(=O)c1ccc([N+](=O)[O-])o1`, the inhibition in assay [1] is 8.33%; in assay [2] it was 64.8% (active); in assay [3] it was 57.6% (active); in assay [4] it was -16%.

Regarding `O=C(CN1C(=O)CCC1=O)Nc1ccc(Br)cc1`, the inhibition in assay [1] is 15.1%; in assay [2] it was 60.2% (active); in assay [3], 52.2% (active); in assay [4], -3.7%.

For `Cc1cc(OCC(=O)Nc2nccs2)c2c(C)c(C)c(=O)oc2c1`, the inhibition is 42% (active) in assay [1], 74.5% (active) in assay [2], 66.2% (active) in assay [3] and -127% in assay [4].

For `COc1ccc2sc(-c3ccc(N(C)C)cc3)c(C#CCCO)c2c1`, the inhibition was 3.58% in assay [1], 21.3% in assay [2], 53.7% (active) in assay [3] and -4.7% in assay [4].

In the case of `Cc1sc(NC(=S)NC(=O)CCc2ccccc2)c(C(N)=O)c1C`, the inhibition was 54% (active) in assay [1], 35.5% in assay [2], 38.1% in assay [3] and 11.8% in assay [4].

Take `COc1cc(C(=O)NC2CCN(C)CC2)ccc1Nc1ncc2c(n1)N(C1CCCCC1)CCC(=O)N2C`: the inhibition is 60.6% (active) in assay [1], 54.4% (active) in assay [2], 40% in assay [3] and -159% in assay [4].

Consider `N=c1sccn1CC(=O)Nc1ccc(S(N)(=O)=O)cc1`, for which the inhibition is 17.1% in assay [1], 54.1% (active) in assay [2], 50.5% (active) in assay [3] and -2.17% in assay [4].

Turning to `CCOC(=O)c1c2c(n(Cc3ccccc3)c1C)C(=O)C(=O)c1ccccc1-2`, the inhibition in assay [1] was 48.7% (active); in assay [2], 60.6% (active); in assay [3], 71.6% (active); in assay [4], 54.6% (active).

For the compound `O=C(Nc1ccc(Nc2ccccc2)cc1)c1cc([N+](=O)[O-])ccc1Cl`, the inhibition in assay [1] is 6%; in assay [2], 52.7% (active); in assay [3], 53.4% (active); in assay [4], 9.35%.

On to `Cc1ccc(CNC(=O)c2ccc([N+](=O)[O-])o2)cc1`, for which the inhibition was 16.4% in assay [1], 57% (active) in assay [2], 60.8% (active) in assay [3] and -5.02% in assay [4].

With `COc1ccc(Oc2ccc(NC(=O)c3ccccc3C)cc2)cc1`, the inhibition in assay [1] is 8.67%; in assay [2], 38.8%; in assay [3], 40.1%; in assay [4], -18.1%.

For the compound `CN1CCN(c2nc(-c3ccccc3O)nc3ccccc23)CC1`, the inhibition in assay [1] is 5.26%; in assay [2] it was 42% (active); in assay [3] it was 26.3%; in assay [4], 39.5% (active).

Turning to `OCCCNc1c2ccccc2nc2ccccc12`, the inhibition in assay [1] was 13.1%; in assay [2] it was 107% (active); in assay [3], 56.7% (active); in assay [4], 96.4% (active).

Take `COc1ccc(C(=O)C(C)Oc2cccc(NC(=O)c3cccc([N+](=O)[O-])c3)c2)cc1` (stereo not drawn): the inhibition is 1.27% in assay [1], 35.4% in assay [2], 44.1% (active) in assay [3] and -5.28% in assay [4].

With `COc1ccc(CCNC(=O)COC(=O)C23CC4CC(CC(Br)(C4)C2)C3)cc1`, the inhibition in assay [1] was 4.42%; in assay [2], 53.8% (active); in assay [3], 53.9% (active); in assay [4] it was 4.71%.

Turning to `CCn1cc(CN(C)S(=O)(=O)c2ccc3ccccc3c2)c(C)n1`, the inhibition in assay [1] was -0.8%; in assay [2] it was 50.9% (active); in assay [3], 52.5% (active); in assay [4], 40.2% (active).
